The target of assay [1] is ATP-dependent 6-phosphofructokinase (Trypanosoma brucei brucei) (UniProt O15648). The assay is described as follows: qHTS Assay to Find Inhibitors of T. brucei phosphofructokinase: hit validation (AID 492961).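 Also: luminescence reports ADP formed as PFK phosphorylates fructose-6-phosphate with ATP; % is scaled to controls: 0 for no effect and ±100 for the full control effect.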 The gist of the method:
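Percent activity derived from corrected luminescence, normalized between 0x and 1x enzyme controls, then fitted to concentration-response curves. Conditions: 1.25 nM PFK, 0.1 mM ATP, 0.5 mM F6P, 45 min RT.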
In general terms: In qHTS, concentration-response curves come from the screen itself.

The target of assay [2] is Luciferin 4-monooxygenase (Photinus pyralis) (UniProt P08659). The assay is described as follows: Biochemical firefly luciferase enzyme assay for NPC (AID 624030).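 Also: purified P. pyralis luciferase at 10 nM with luciferin and ATP substrate; 0% = DMSO and -100% = full luciferase inhibition by PTC124 control; nearly all actives have a fitted effect of over 70% in size.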 The gist of the method: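 Counter-screen for direct inhibition of the luciferase enzyme by approved-drug library compounds, run at 10 nM enzyme in 50 mM Tris acetate (final). Luminescence was read within 5 min of enzyme-buffer addition and normalized to PTC124 versus DMSO (0%).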
Sequence of Luciferin 4-monooxygenase (Photinus pyralis) (P08659 whole entry, looked up): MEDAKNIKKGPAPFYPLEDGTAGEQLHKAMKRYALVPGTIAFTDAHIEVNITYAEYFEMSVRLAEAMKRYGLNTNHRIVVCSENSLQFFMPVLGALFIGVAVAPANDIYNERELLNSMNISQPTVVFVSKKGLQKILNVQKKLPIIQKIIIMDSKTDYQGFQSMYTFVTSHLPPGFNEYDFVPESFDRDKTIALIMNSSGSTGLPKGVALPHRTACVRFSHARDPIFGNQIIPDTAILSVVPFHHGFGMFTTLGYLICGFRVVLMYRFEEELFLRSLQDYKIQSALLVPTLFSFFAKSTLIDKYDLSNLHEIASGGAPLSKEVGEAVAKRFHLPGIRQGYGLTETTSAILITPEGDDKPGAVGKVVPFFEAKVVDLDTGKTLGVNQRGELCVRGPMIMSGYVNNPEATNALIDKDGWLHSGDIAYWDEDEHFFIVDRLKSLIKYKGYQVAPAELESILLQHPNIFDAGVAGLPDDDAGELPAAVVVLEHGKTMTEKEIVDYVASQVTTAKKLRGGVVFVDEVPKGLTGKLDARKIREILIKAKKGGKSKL

The nature of assay [3]: qHTS profiling for inhibitors of Plasmodium falciparum proliferation (AID 504749). Also: potency is read from the fitted curve at half-maximal effect.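 As to activity, negative = inhibition: 0% = DMSO vehicle and full inhibition = artemisinin control.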 As to all read-outs here: nearly all actives have a fitted effect of over 60% in size. Particulars: P. falciparum in erythrocytes, SYBR Green DNA, 72 h; for activity, negative = inhibition: at 28.7 µM (top of the series). The essentials: (§1)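 Fluorescence of SYBR Green-bound parasite DNA, read at 485/535 nm, served as the growth measure. Infected erythrocytes were cultured with compound 72 h; artemisinin (0.29 uM) and DMSO wells defined the normalization range.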

For assay [4], the system named is CP185. The description is as above. Particulars: P. falciparum in erythrocytes, SYBR Green DNA, 72 h; series mostly up to 28.7 µM. The gist of the method:
as §1

For assay [5], the system named is CP238. Described as above. As to conditions: P. falciparum in erythrocytes, SYBR Green DNA, 72 h; series mostly up to 28.7 µM. The essentials:
as §1

Assay [6] deals with CP252. Described as above. As to conditions: P. falciparum in erythrocytes, SYBR Green DNA, 72 h; series mostly up to 28.7 µM. The essentials: as §1
For assay [7], the system named is CP262. The description is as above. Particulars: P. falciparum in erythrocytes, SYBR Green DNA, 72 h; series mostly up to 28.7 µM. The gist of the method: as §1
Assay [8] has as its system CP265. The assay is described as above. As to conditions: P. falciparum in erythrocytes, SYBR Green DNA, 72 h; series mostly up to 28.7 µM. The essentials:
as §1

Assay [9] concerns CP286. Described as above. As to conditions: P. falciparum in erythrocytes, SYBR Green DNA, 72 h; series mostly up to 28.7 µM. The gist of the method: as §1
Assay [10] relates to DFO2036. The assay is described as above. Particulars: P. falciparum in erythrocytes, SYBR Green DNA, 72 h; series mostly up to 28.7 µM. The gist of the method:
as §1

The subject of assay [11] is Dd2. The description is as above. Particulars: P. falciparum in erythrocytes, SYBR Green DNA, 72 h; series mostly up to 28.7 µM. The gist of the method:
as §1

Assay [12] relates to ECU. The description is as above. As to conditions: P. falciparum in erythrocytes, SYBR Green DNA, 72 h; series mostly up to 28.7 µM. The essentials: as §1
The test system of assay [13] is FAB9. Described as above. As to conditions: P. falciparum in erythrocytes, SYBR Green DNA, 72 h; series mostly up to 28.7 µM. The essentials: as §1
The test system of assay [14] is JCK. The assay is described as above. As to conditions: P. falciparum in erythrocytes, SYBR Green DNA, 72 h; series mostly up to 28.7 µM. The essentials: as §1
The subject of assay [15] is N140. Described as above. As to conditions: P. falciparum in erythrocytes, SYBR Green DNA, 72 h; series mostly up to 28.7 µM. The essentials:
as §1

In assay [16] the test system is CP192. The description is as above. As to conditions: P. falciparum in erythrocytes, SYBR Green DNA, 72 h; series mostly up to 28.7 µM. The essentials:
as §1

Assay [17] deals with CP211. Described as above. Particulars: P. falciparum in erythrocytes, SYBR Green DNA, 72 h; series mostly up to 28.7 µM. The gist of the method:
as §1

The subject of assay [18] is CP269. The description is as above. Particulars: P. falciparum in erythrocytes, SYBR Green DNA, 72 h; series mostly up to 28.7 µM. The gist of the method: as §1
For assay [19], the system named is CP315. Described as above. Particulars: P. falciparum in erythrocytes, SYBR Green DNA, 72 h; series mostly up to 28.7 µM. The essentials:
as §1

Assay [20] has as its system CP329. The assay is described as above. Particulars: P. falciparum in erythrocytes, SYBR Green DNA, 72 h; series mostly up to 28.7 µM. The gist of the method:
as §1

Results filed as inconclusive are left out. A number with no mark means an inactive call. Activity calls are given as the source filed them. Calls follow the shape of the dose curve; as a rule, active = well fitted curve in the direction sought with a large enough effect; inconclusive = small, poorly fitted or top-dose-only effect, or another doubt; inactive = no such curve, though single readings can be large; an effect the other way counts as inactive or inconclusive.

Sequence of ATP-dependent 6-phosphofructokinase (Trypanosoma brucei brucei) (O15648 whole entry, looked up): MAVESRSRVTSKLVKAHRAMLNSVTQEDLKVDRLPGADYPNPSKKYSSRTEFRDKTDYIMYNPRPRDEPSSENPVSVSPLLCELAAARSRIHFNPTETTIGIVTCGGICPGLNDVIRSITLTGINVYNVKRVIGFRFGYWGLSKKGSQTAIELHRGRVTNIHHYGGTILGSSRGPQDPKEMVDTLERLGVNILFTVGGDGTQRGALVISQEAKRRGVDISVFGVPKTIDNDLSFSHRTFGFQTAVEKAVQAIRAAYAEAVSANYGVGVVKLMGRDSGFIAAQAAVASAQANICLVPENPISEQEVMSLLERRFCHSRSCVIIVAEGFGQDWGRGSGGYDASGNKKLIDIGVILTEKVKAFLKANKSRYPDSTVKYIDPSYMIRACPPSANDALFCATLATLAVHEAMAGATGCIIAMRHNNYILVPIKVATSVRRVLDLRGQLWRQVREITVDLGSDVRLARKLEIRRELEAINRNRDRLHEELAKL

Consider `CC(=O)OC1C([N+]2(C)CCCCC2)C[C@H]2C3CC[C@H]4C[C@H](OC(C)=O)C([N+]5(C)CCCCC5)CC4(C)C3CCC12C` (stereo not given in full), for which the Potency result in assay [1], in assay [2], in assay [4], in [5], in assay [6] and in assay [7] was “inactive” throughout. Moreover, the Potency result in assay [8], in [9], in [10], in assay [11], in assay [12] and in assay [13] was “inactive” in each case. The Potency result in assay [14] and in assay [15] was “inactive” each time. For the same compound, the activity, negative = inhibition in assay [3] (parasite line A) was -25%; in assay [3] (parasite line B) it was 8.8%.

As to `CC(=O)CC(c1ccccc1)C1C(=O)Oc2ccccc2C1=O` (stereo not given), the Potency entry in assay [1], in assay [2], in [4], in assay [16], in [17] and in [5] was “inactive” throughout. Further, the Potency entry in assay [6], in assay [7], in assay [8], in assay [18], in assay [9] and in assay [19] was “inactive” throughout. Besides, the Potency result in assay [20], in [10], in assay [11], in assay [12], in assay [13] and in assay [14] was “inactive” each time. The Potency entry in [15] was “inactive”. Besides, the activity, negative = inhibition in assay [3] (parasite line A) is 13.7%; in assay [3] (parasite line B) it was 9.27%.

Consider `CCCC(=O)Nc1c(I)cc(I)c(C[C@H](CC)C(=O)O)c1I`, for which the Potency entry in assay [1], in [2], in [4], in [16], in assay [17] and in assay [5] was “inactive” each time. Further, the Potency result in assay [6], in assay [7], in [8], in assay [18], in assay [9] and in assay [19] was “inactive” each time. The Potency entry in assay [20], in assay [10], in [11], in assay [12], in assay [13] and in assay [14] was “inactive” throughout. In assay [15], the Potency result was “inactive”. Moreover, the figures for the activity, negative = inhibition in assay [3] (parasite line A) and in assay [3] (parasite line B) were 2.81% and -1.24%, respectively.

In the case of `COc1ccc(S(=O)(=O)N2c3ccc(Cl)cc3[C@](O)(c3ccccc3Cl)[C@@H]2C(=O)N2CCC[C@H]2C(N)=O)cc1OC`, the Potency entry in [1], in assay [2], in assay [4], in [16], in assay [17] and in assay [5] was “inactive” throughout. In addition, the Potency result in assay [6], in assay [7], in assay [8], in assay [18], in assay [9] and in [19] was “inactive” each time. Moreover, the Potency result in [20], in [10], in assay [11], in assay [13] and in [14] was “inactive” each time. Also, the activity, negative = inhibition is -28.5% in assay [3] (parasite line A) and -6.86% in [3] (parasite line B).

In the case of `O=C(O)C(O)c1ccccc1` (stereo not given), the Potency result in [1], in assay [2], in assay [4], in assay [16], in assay [17] and in [5] was “inactive” each time. Besides, the Potency entry in assay [6], in assay [7], in assay [8], in assay [18], in [9] and in [19] was “inactive” in each case. Further, the Potency entry in [20], in [10], in assay [11], in assay [12], in assay [13] and in [14] was “inactive” in each case. For the same compound, the Potency result in [15] is “inactive”. The activity, negative = inhibition was 2.53% in [3] (parasite line A) and 10.7% in assay [3] (parasite line B).

In the case of `CO/N=C(/C(=O)N[C@@H]1C(=O)N2C(C(=O)O)=C(CSc3nnnn3C)CS[C@H]12)c1csc(N)n1`, the Potency entry in assay [1], in [2], in [4], in assay [16], in assay [17] and in [5] was “inactive” each time. Also, the Potency entry in [6], in [7], in assay [8], in assay [18], in assay [9] and in [19] was “inactive” each time. Also, the Potency entry in assay [20], in [10], in assay [11], in assay [12], in assay [13] and in [14] was “inactive” each time. Further, the Potency result in [15] is “inactive”. Also, the activity, negative = inhibition was 6.68% in [3] (parasite line A) and 0.88% in assay [3] (parasite line B).

For `CCCCC(=O)O[C@]1(C(=O)CO)CCC2C3CCC4=CC(=O)CCC4(C)C3C(O)CC21C` (stereo not given in full), the Potency entry in assay [1], in [2], in [4], in assay [16], in assay [17] and in assay [5] was “inactive” throughout. For the same compound, the Potency result in assay [6], in assay [7], in assay [8], in [18], in assay [9] and in assay [19] was “inactive” in each case. Besides, the Potency result in assay [20], in assay [10], in assay [12], in assay [13], in [14] and in [15] was “inactive” throughout. Moreover, the activity, negative = inhibition in [3] (parasite line A) was -2.08%; in assay [3] (parasite line B) it was -4.71%.

In the case of `C[C@@H]1CC2C3CCC4=CC(=O)C=C[C@]4(C)[C@@]3(F)[C@@H](O)C[C@]2(C)[C@@]1(O)C(=O)COC(=O)c1cccc(S(=O)(=O)O)c1` (stereo not given in full), the Potency result in assay [1], in [2], in [4], in [16], in [17] and in assay [5] was “inactive” each time. Besides, the Potency entry in assay [6], in assay [7], in [8], in assay [18], in [9] and in [19] was “inactive” each time. Also, the Potency entry in assay [20], in assay [10], in assay [11], in [12], in assay [13] and in assay [14] was “inactive” throughout. The Potency entry in [15] was “inactive”. The activity, negative = inhibition in assay [3] (parasite line A) is 4.33%; in assay [3] (parasite line B), -2.2%.

With `Nc1nc(/C(=C/CC(=O)O)C(=O)NC2C(=O)N3C(C(=O)O)=CCSC23)cs1` (stereo not given), the Potency result in [1], in [2], in assay [4], in assay [16], in assay [17] and in assay [5] was “inactive” throughout. Further, the Potency entry in assay [6], in [7], in assay [8], in assay [18], in [9] and in assay [19] was “inactive” in each case. Besides, the Potency entry in assay [20], in assay [10], in [11], in assay [12], in assay [13] and in assay [14] was “inactive” each time. For the same compound, in [15], the Potency entry is “inactive”. Also, the figures for the activity, negative = inhibition in assay [3] (parasite line A) and in assay [3] (parasite line B) were -3.7% and 3.34%, respectively.

As for `C[C@@H](O)[C@@H]1C(=O)N2C(C(=O)O)=C([C@H]3CCCO3)S[C@H]12`, the Potency result in [1], in [2], in assay [4], in [16], in [17] and in assay [5] was “inactive” throughout. In addition, the Potency entry in assay [6], in assay [7], in assay [8], in assay [18], in assay [9] and in [19] was “inactive” throughout. The Potency entry in [20], in assay [10], in [11], in [12], in assay [13] and in assay [14] was “inactive” in each case. In assay [15], the Potency result is “inactive”. Besides, the activity, negative = inhibition was -3.21% in assay [3] (parasite line A) and 2.27% in [3] (parasite line B).

`Clc1ccc(CS[C@@H](Cn2ccnc2)c2ccc(Cl)cc2Cl)cc1`: the Potency result in assay [1] and in assay [2] was “inactive” in each case. Moreover, the Potency in assay [3] (parasite line A) is 3.16 µM (active); in assay [3] (parasite line B) it was 2.24 µM (active); in assay [4], 3.98 µM (active); in assay [6], 3.98 µM (active); in [8], 3.16 µM (active); in [18] it was 6.42 µM (active). Besides, the Potency in assay [9] was 3.55 µM (active); in assay [10], 3.16 µM (active); in [11], 4.47 µM (active); in assay [12], 1.78 µM (active); in [15] it was 1.41 µM (active).

For the origin of these results see PubChem BioAssay (NCATS).
